Bioassay records deposited in PubChem by several laboratories.
Platelet DG rel – modulates dense granule release in human platelets; human platelet-rich plasma, SFLLRN dense granule ATP release, luminescence; inhibition, %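 (compounds screened at 7.5 µM in platelet-rich plasma)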; 300,000 tested, 0.22% active; AID 1663;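 active means mean replicate score, as percent of positive control, at or above 50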
SENP8 block-1 – inhibitors of human SENP8 protease | Q96LD8 | recombinant SENP8, Nedd8 substrate fluorescence | inhibition, % at 20 µM | 360,000 tested, 0.64% active | AID 602440; in the data active means inhibition mostly above about 40%, no sharp cut-off; inactive means mostly below about 27%
Target sequence (Q96LD8 whole entry, looked up): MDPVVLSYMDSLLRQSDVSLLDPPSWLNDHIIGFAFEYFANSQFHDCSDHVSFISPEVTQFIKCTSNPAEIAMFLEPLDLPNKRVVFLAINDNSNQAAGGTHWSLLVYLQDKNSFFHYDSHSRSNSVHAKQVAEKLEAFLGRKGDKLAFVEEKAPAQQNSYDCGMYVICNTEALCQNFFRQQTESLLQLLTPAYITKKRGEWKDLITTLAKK
SENP8 block-2 – blocks the human protease SENP8; Q96LD8; purified SENP8, Z-RLRGG-aminoluciferin cleavage, luminescence; inhibition, % at 10 µM; 330,000 tested, 1.2% active; in the data active means inhibition above about 50%
SENP7 block – SENP7 protease inhibition | Q9BQF6 | recombinant SENP7, Z-RLRGG-aminoluciferin luminescence, 40 min | inhibition, % at 5 µM | 330,000 tested, 1.5% active;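 active means inhibition above about 50% at the single test dose, limit read from the data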;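 further: plate controls were DMSO with enzyme for no effect and no enzyme buffer wells for full effect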
SENP6 inh – blocks the human protease SENP6 | Q9GZR1 | Recombinant SENP6 catalytic domain, aminoluciferin luminescence | inhibition, % at 10 µM | 330,000 tested, 1.8% active;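 active means inhibition above about 50% at the single tested dose, limit read from the data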;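 further: plate controls were DMSO wells with enzyme for no effect and DMSO wells lacking enzyme for full effect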
Target sequence (Q9GZR1 628-1112 limits assumed): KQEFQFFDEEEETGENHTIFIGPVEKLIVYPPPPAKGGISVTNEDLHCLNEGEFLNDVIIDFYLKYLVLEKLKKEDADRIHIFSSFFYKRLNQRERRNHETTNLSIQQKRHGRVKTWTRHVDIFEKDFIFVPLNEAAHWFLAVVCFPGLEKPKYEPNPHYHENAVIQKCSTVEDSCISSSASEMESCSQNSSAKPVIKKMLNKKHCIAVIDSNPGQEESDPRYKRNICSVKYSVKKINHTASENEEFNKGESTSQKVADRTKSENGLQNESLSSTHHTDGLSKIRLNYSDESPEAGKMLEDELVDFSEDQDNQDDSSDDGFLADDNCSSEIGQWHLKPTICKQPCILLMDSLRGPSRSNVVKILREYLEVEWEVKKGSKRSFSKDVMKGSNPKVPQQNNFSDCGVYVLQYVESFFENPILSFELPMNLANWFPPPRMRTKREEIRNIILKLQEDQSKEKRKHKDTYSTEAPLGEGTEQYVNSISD
SENP8 conf – human SENP8 inhibition, confirmed; AID 488912; inhibition, % at 12.5 µM; Recombinant SENP8, Z-RLRGG-aminoluciferin luminescence, 60 min; shares compounds with SENP7 block; 6,200 tested, 40% active;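 active means mean inhibition across replicates above about 50%, limit read from the data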
SENP6 confirm – confirmation of human SENP6 protease inhibitors | shares compounds with SENP7 block | 6,200 tested, 58% active | recombinant SENP6, Z-RLRGG-aminoluciferin luminescence | inhibition, % at 12.5 µM
SENP7 confirm – confirmation of human SENP7 protease inhibitors; shares compounds with SENP7 block; recombinant SENP7, Z-RLRGG-aminoluciferin luminescence, 40 min; inhibition, % at 12.5 µM; 6,200 tested, 69% active
Casp3 SENP sel – selectivity test for SENP inhibitors: human caspase-3 inhibition; 6,200 tested, 60% active; AID 488918; shares compounds with SENP7 block; purified caspase-3, Z-DEVD-aminoluciferin luminescence, 60 min; inhibition, % at 12.5 µM;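 active means mean inhibition above about 50%, limit read from the data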;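 further: plate controls were enzyme with DMSO for no effect and wells without caspase-3 for full effect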
SENP luc ctr – interferes with luciferase luminescence in SENP counter-screen. shares compounds with SENP7 block. Pre-incubated SENP8/Z-RLRGG-aminoluciferin, luciferase luminescence interference. inhibition, % at 12.5 µM. 6,200 tested, 39% active. AID 488919;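 active means mean inhibition above about 50% when retested at one dose, limit read from the data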;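 further: plate controls were DMSO wells with completed reaction for no effect and substrate without enzyme for full effect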
Active calls of the source: *; · = not tested or not shown. An excerpt weighted towards active compounds, which were near 2.4% of everything screened.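 How the source made its calls, unless noted: active means mean inhibition above about 50% in the one-dose retest (limit read from the data); inactive means the rest.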

SMILES	Platelet DG rel	SENP8 block-1	SENP8 block-2	SENP7 block	SENP6 inh	SENP8 conf	SENP6 confirm	SENP7 confirm	Casp3 SENP sel	SENP luc ctr
O=C(Nc1cccc(N=Cc2cc(Cl)cc(Br)c2O)c1)c1ccco1	-2.7	-56.3	3.2	9.2	8.7	·	·	·	·	·
COc1ccc(N2CCN(CCCNC(=O)CCCn3c(=O)[nH]c4ccsc4c3=O)CC2)cc1	-4.1	9.6	2.9	-4.4	-2.0	·	·	·	·	·
O=C(O/N=C1/CCCc2occc21)c1ccc(Cl)cc1Cl	-10.4	5.0	54.6*	73.1*	67.4*	-1.8	46.0	42.6	53.2*	25.1
O=c1c(-c2ccc(Cl)cc2)c[nH]n1-c1ccccc1	8.2	-5.9	42.3	5.6	54.4*	22.3	38.2	48.3	65.8*	7.0
COc1cccc(C(=O)Nc2cccc(SC)c2)c1	-1.9	12.2	55.5*	75.3*	78.9*	72.5*	72.1*	90.3*	64.9*	70.3*
CCOC(=O)Cn1c(C)nc2c(C(=O)OCC)sc(C)c2c1=O	-8.4	-241.4	2.4	1.8	-22.1	·	·	·	·	·
Cc1cccc(NC(=O)c2ccc3ccccc3n2)c1C	-1.7	20.3	64.7*	77.3*	87.6*	13.1	84.0*	97.0*	72.3*	57.8*
O=C(CSc1ccccn1)Nc1nonc1[N+](=O)[O-]	-0.1	24.6	4.9	1.7	7.0	·	·	·	·	·
CCOC(=O)C1CCCN(C(=O)c2cc(F)ccc2C)CC1 (configuration not stated)	·	17.2	·	·	·	·	·	·	·	·
Clc1ccccc1Nc1nc2ccccc2o1	·	4.4	95.2*	99.7*	94.8*	-4.3	99.8*	103.4*	98.0*	97.3*
COc1ccc(S(=O)(=O)N2CCCCC2)cc1NC(=O)CCCOc1ccc(C)cc1	·	5.6	-0.1	0.3	-3.9	·	·	·	·	·
COc1ccc(OC)c(Nc2nnc(C)c(=O)[nH]2)c1	-1.6	·	-4.9	-8.0	-23.2	·	·	·	·	·
Nc1cc(N)cc(-c2nc3ccccc3o2)c1	3.1	-409.8	2.8	5.1	7.9	·	·	·	·	·
COc1ccc(Br)cc1CNc1ccc2[nH]c(=O)[nH]c2c1	-2.4	-60.6	-1.4	7.9	-14.9	·	·	·	·	·
COc1ccc(Cn2c(O)c(C=Nc3ccc(O)cc3)c3ccccc3c2=O)cc1	30.4	-23.5	2.5	47.3	66.9*	5.3	35.9	10.3	4.3	-0.5
O=c1c2c(nc3cc(-c4ccccc4)[nH]n13)CCC2	11.9	-232.6	19.3	45.4	57.2*	22.1	15.5	29.9	43.5	7.2
COc1ccc(-c2cc(=O)c3ccccc3s2)cc1	2.4	-8.5	84.3*	-8.8	92.8*	59.8*	90.6*	99.1*	82.2*	59.0*
Cc1ccc2c(CC(=O)N3CCc4ccccc43)coc2c1	·	-0.5	66.1*	81.9*	81.3*	21.2	30.5	59.5*	69.5*	9.2
N#Cc1ccc(COC(=O)c2ccc3c(c2)OCO3)cc1	-13.4	7.1	5.3	-11.7	5.1	·	·	·	·	·
O=C(O)c1ccc(N/N=C/c2ccc(OC(=O)c3cccc(Cl)c3)cc2)cc1	18.4	2.8	79.7*	11.6	5.7	14.7	20.8	-2.7	20.1	5.8
Oc1ccc(/C=C/c2ccc3ccccc3n2)cc1	90.2*	-394.7	98.4*	101.6*	101.0*	99.6*	100.3*	103.2*	99.0*	97.6*
CN(C)c1nc(N)nc(-c2nc3ccccc3s2)n1	6.8	7.6	5.1	-7.8	28.0	·	·	·	·	·
C=CCn1c(N)c(C(=O)Nc2ccccc2)c2nc3ccccc3nc21	22.7	-401.3	52.4*	19.8	64.2*	-19.8	5.1	7.1	-2.9	-1.9
Oc1ccc(NCc2ccc(OCc3ccccc3)cc2)cc1	-7.1	32.5	·	·	·	·	·	·	·	·
Cc1cccc(CSc2cn(CC(=O)N3CCOCC3)c3ccccc23)c1	-20.7	19.0	71.6*	74.1*	64.5*	87.2*	86.7*	95.9*	69.5*	59.1*
SMILES	Platelet DG rel	SENP8 block-1	SENP8 block-2	SENP7 block	SENP6 inh	SENP8 conf	SENP6 confirm	SENP7 confirm	Casp3 SENP sel	SENP luc ctr
O=C(O)c1cccc(NC(=O)C2CCCO2)c1 (configuration not stated)	2.9	8.3	-0.5	13.5	5.6	·	·	·	·	·
COc1cccc(C(=O)Nc2ccc3ccccc3c2)c1	18.3	10.5	86.4*	91.4*	88.5*	-22.1	86.2*	99.0*	73.0*	84.5*
c1ccc2[nH]c(-c3ccnc4ccccc34)nc2c1	-2.3	-387.7	-10.7	-7.0	-27.3	·	·	·	·	·
O=[N+]([O-])c1ccc(/C=N/Nc2ccccn2)cc1	1.3	30.4	-18.0	15.4	-12.5	·	·	·	·	·
CC(C)C1Oc2cc3oc(=O)ccc3cc2C1=O (configuration not stated)	2.8	-451.4	2.5	2.0	13.5	·	·	·	·	·
Cc1ccsc1C(=O)OCc1nnc(-c2ccccc2)o1	·	12.4	52.1*	59.5*	59.4*	57.1*	54.7*	75.5*	55.5*	50.2*
O=C(N/N=C/c1ccc(OC(=O)c2ccccc2Cl)cc1)c1ccccn1	-0.1	-6.9	4.9	71.4*	3.9	12.5	11.2	15.1	29.1	9.7
CCCn1c(O)c(N=Nc2ccc3ccccc3n2)c2ccccc21	4.3	24.7	85.2*	92.8*	95.3*	41.6	57.4*	61.2*	70.2*	0.3
O=C(CNc1cccc2ccccc12)N/N=C/c1cccc(Oc2ccccc2)c1	3.3	-260.9	51.4*	24.5	67.3*	6.6	-3.4	-6.1	-4.3	-4.1
O=C(NCc1ccccc1Cl)c1ccc2nc([C@@H]3O[C@H](CO)[C@H](O)[C@H](O)[C@H]3O)[nH]c2c1	·	8.2	·	·	·	·	·	·	·	·
C=CCOc1c(Br)cc(/C=N/Nc2ccc(C(=O)O)cc2)cc1OCC	-17.1	-311.6	77.2*	55.0*	84.5*	87.7*	86.8*	94.2*	29.2	56.0*
COc1ccc(/C(N)=N/OC(=O)C2CCCCC2)cc1	-13.9	-11.2	26.4	68.2*	26.5	-16.9	10.5	60.7*	17.4	17.7
Cc1ccc2c(Cl)c(C(=O)N/N=C/c3cccn3C)sc2c1	2.8	-4.6	28.9	84.3*	39.3	10.2	8.3	-4.7	11.2	1.1
Cc1cccc(Nc2nn3c(=O)c4ccccc4nc3s2)c1	-1.9	-22.6	-10.9	-4.7	-3.5	·	·	·	·	·
